Assay outcomes (PubChem BioAssay)
Only some compounds are listed: those with a hit (about 32% of all), similar ones and a draw of the others.
CYP2C19 activ: activators of human cytochrome P450 2C19; recombinant CYP2C19, luciferin-H EGE luminescence; stronger effect = higher value; 0 = fully inhibited enzyme, 1 = untreated enzyme; activation factor at 5 µM; 96,000 tested, under 10 active;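 active means activation factor of at least 2 at 5 µM in the primary screen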
Target sequence (P33261 whole entry, looked up): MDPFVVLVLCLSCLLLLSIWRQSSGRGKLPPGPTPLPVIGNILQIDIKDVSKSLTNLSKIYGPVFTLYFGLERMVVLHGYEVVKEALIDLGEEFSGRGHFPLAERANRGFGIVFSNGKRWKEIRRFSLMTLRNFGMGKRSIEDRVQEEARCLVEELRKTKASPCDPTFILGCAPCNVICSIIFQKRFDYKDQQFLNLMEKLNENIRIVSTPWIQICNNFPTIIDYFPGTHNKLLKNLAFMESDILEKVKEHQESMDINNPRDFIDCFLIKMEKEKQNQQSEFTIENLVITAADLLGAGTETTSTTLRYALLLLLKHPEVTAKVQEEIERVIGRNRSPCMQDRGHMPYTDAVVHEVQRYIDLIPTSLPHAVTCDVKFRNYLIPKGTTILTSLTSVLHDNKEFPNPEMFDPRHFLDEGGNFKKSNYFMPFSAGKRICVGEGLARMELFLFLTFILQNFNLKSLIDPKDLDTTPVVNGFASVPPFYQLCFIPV
CYP2C19 inh: human CYP2C19 inhibition. AID 778. inhibition, % at 5 µM. 96,000 tested, 21% active. CYP2C19 Supersomes, luciferin-H EGE luminescence, 30 min. P33261;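 active means CYP2C19 inhibition above a set limit at 5 µM in the primary screen, cut at about 50% in these data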
PostGolgi yeast: growth inhibition of a yeast mutant, post-Golgi transport screen; inhibition, % at 10 µM; 98,000 tested, 0.9% active; AID 739; post-Golgi transport phenotypic cell assay;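 further: yeast cells grown in 1536-well plates; yeast grown about 18 h at 30C before absorbance read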
PostGolgi ctrl: growth of the yeast control strain, post-Golgi counter-screen; efflux-deficient yeast background strain, growth absorbance A615, 16 h; inhibition, % at 10 µM; 98,000 tested, 5% active
CYP2C9 act: increases human cytochrome P450 2C9 activity | activation factor at 5 µM | recombinant CYP2C9, luciferin-H conversion, luminescence; stronger effect = higher value; factor 1 = untreated enzyme, 0 = blocked | 96,000 tested, 1.4% active | P11712;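 active means activation factor of 2 or more for CYP2C9 at a 5 µM dose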
CYP2C9 inh: human CYP2C9 inhibition; 96,000 tested, 20% active; inhibition, % at 5 µM; CYP2C9 Supersomes, luciferin-H conversion, luminescence; P11712;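 active means blocking of liver enzyme CYP2C9 beyond about 50% at 5 µM, limit read from the data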
Each line names hits and unclear results; the compound was inactive in the other large screens. Unless noted, no stated cut-off is given here; in the data, active means inhibition above about 30%; inactive means the rest.

CCOc1ccccc1Nc1nc(-c2sc(NC(=O)c3ccco3)nc2C)cs1	CYP2C9 inh 58.6
CS(=O)(=O)N1CCc2cc(C(=O)O)ccc21	none
CCc1ccc(C(=O)N2CCN(c3ccc(F)cc3)CC2)s1	CYP2C19 inh 87
CC(=O)NC(C)c1ccc(Cl)c(Cl)c1 (configuration not stated)	CYP2C19 inh 75.4
CC(C)(C)n1cnc2cc(NS(=O)(=O)c3ccc(Br)cc3)ccc21	CYP2C19 inh 100, CYP2C9 inh 99
CCOc1cc(CN2CCCCC2)ccc1OC	none
CC(=O)C(Sc1nn(C)c(=S)s1)C(=O)Nc1ccccc1 (configuration not stated)	CYP2C9 inh 96.0
CCCc1nc(SCC(=O)c2ccccc2)c2c(=O)n(C)c(=O)n(C)c2n1	CYP2C9 inh 86.0
COc1ccc(NC(=O)C(c2ccc(C)cc2)N(C)C(=O)c2cnccn2)cc1 (configuration not stated)	CYP2C19 inh 52, CYP2C9 inh 53
Cc1ccc(Cl)cc1N(CC(=O)N1CCCCCC1)S(C)(=O)=O	none
CCOC(=O)N1CCC(NC(=O)CS(=O)(=O)Cc2nc(-c3cccc(OC)c3)oc2C)CC1	none
Cc1cc(/C=C(/C#N)c2cccc(F)c2)c(C)n1-c1cccnc1	CYP2C19 inh 89.2, PostGolgi ctrl 37.3, CYP2C9 inh 98.9
CCOc1ccc(NC(=O)CN2C(=O)C3CCCN3C2=O)cc1 (configuration not stated)	none
CCOc1ncccc1C(=O)OCC(=O)c1cc(C)n(Cc2ccco2)c1C	CYP2C19 inh 80, CYP2C9 act 2.3
Cc1ccc(NC(=O)C2CCN(S(=O)(=O)c3c(C)[nH]c(=O)[nH]c3=O)CC2)cc1	none
CCc1cc(C(=O)O)c(NC(=O)C(c2ccccc2)c2ccccc2)s1	CYP2C9 inh 97
CCOC(=O)c1cnn(-c2nc(-c3ccccc3)cs2)c1C(F)(F)F	CYP2C9 inh 88
CONC(=O)C1CCN(C(=O)OCc2ccccc2)CC1	none
O=S(=O)(c1ccc(-c2nc3ccccc3s2)cc1)N1CCCC1	CYP2C9 inh 77
COc1ccc2cc3cc(C(=O)NCc4cccs4)oc3nc2c1	none
Cc1cc(C)n(-c2nc3nonc3nc2Nc2cccc(C)c2C)n1	none
O=c1oc2ccccc2c(Nc2ccc(O)cc2)c1[N+](=O)[O-]	none
COC(=O)c1cc(NC(=O)c2ccccc2)c(=O)oc1C/C=N\OCc1ccc(Cl)cc1Cl	none
Cc1ccc(-c2cc(C(=O)N/N=C/c3c(C)nn(-c4ccccc4)c3C)[nH]n2)cc1	none
CCOc1ccccc1NS(=O)(=O)c1cccs1	CYP2C19 inh 77.6, CYP2C9 act 2.6
Oc1ccc(Br)cc1/C=N/N1CCN(Cc2ccccc2)CC1	none
O=C(O)c1ccc(N2C(=O)C3ON(c4ccccc4)C(c4ccccc4F)C3C2=O)cc1 (configuration not stated)	CYP2C19 inh 51.6
Cc1c(S(=O)(=O)N2CCN(C(c3ccccc3)c3ccccc3)CC2)c(=O)n(C)c(=O)n1C	none
COC(=O)c1c(NC(=O)C2CC(=O)NN2Cc2ccccc2)sc(C)c1C (configuration not stated)	CYP2C19 inh 86, CYP2C9 inh 82
NC(=O)N1CCN(C(=O)c2ccco2)CC1	none
O=C(Nc1ccc(NC(=O)C2CC2)nc1)c1ccncc1	CYP2C9 inh 55.6
Cc1ccccc1/C=c1\s/c(=C\C(=O)C(C)(C)C)[nH]c1=O	none
COc1ccccc1C(=O)Nc1ccc(N2CCN(S(C)(=O)=O)CC2)cc1	CYP2C19 inh 53.4
C1=C(CCNC2=NCCCCC2)CCCC1	PostGolgi ctrl 32
CCOc1ccccc1NC(=O)CN(c1ccc(C)cc1)S(=O)(=O)c1c(C)noc1C	CYP2C19 inh 99.1, PostGolgi ctrl 39.2, CYP2C9 inh 95.8
COc1ccc(-c2cc(CCCC(=O)NCCc3ccc(OC)cc3OC)no2)cc1	none (no result: CYP2C19 activ, CYP2C19 inh, CYP2C9 act, CYP2C9 inh)
Oc1cccc(-c2nc3ccccc3s2)c1	none
CN1CCN(C(=O)c2ccc(C3SCC(=O)N3Cc3ccco3)cc2)CC1 (configuration not stated)	none
CCC(C)(C)n1nnnc1C(c1cc2cc(C)cc(C)c2[nH]c1=O)N1CCN(Cc2ccc3c(c2)OCO3)CC1 (configuration not stated)	PostGolgi ctrl 37, CYP2C9 inh 80
Cc1ccc2[nH]c3c(N4CCN(Cc5ccccc5)CC4)ncnc3c2c1	CYP2C19 inh 77.5, CYP2C9 inh 94.8
